Active and inactive are the calls of the source. The calls were made as follows: active = hit-call score of the fitted dose curve at least 0.9, where 1 is the maximum; inactive = score below 0.9.

A short description of the assay: ATG_AP_2_CIS: Attagene CIS-FACTORIAL HepG2 Assay for human Activator Protein 2 (AP-2) (AID 2282932). The note with it: HepG2 AP-2 cis-reporter, Attagene transcription factor profiling; actives raise or lower the signal. In short, it runs like this: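 Step one: transient transfection of HepG2 with reporter transcription units. Step two: 24 h chemical exposure. Step three: RNA extraction, RT-PCR, labelled fragment analysis by capillary electrophoresis; DMSO serves as baseline.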
As for `CCOS(=O)(=O)OCC`, the compound was called inactive. The value for `ClC(Cl)(Cl)c1ccccc1` was “inactive”; that for `CC(C)(C)N(NC(=O)c1ccc(Cl)cc1)C(=O)c1ccccc1` was “inactive”. The entry for `CCN(CC)c1ccccc1` is “inactive”; for `CCCCN(CCCC)SN(C)C(=O)Oc1cccc2c1OC(C)(C)C2` it is “inactive”; for `CCOP(=S)(OCC)SCSCC` it is “inactive”. The entry for `CCCCCCCc1ccc(O)cc1` is “inactive”; for `O=C(O)C=CC(F)(C(F)(F)F)C(F)(F)F` it is “inactive”; for `CC(Cc1ccc(OCC(=O)O)cc1)NCC(O)c1csc(C(F)(F)F)n1` (centres undefined) it is “inactive”. On to `CCC(C)(C)c1ccc(O)cc1`, for which the call was inactive. The value for `O=S(=O)(F)C(F)(F)C(F)(F)C(F)(F)C(F)(F)C(F)(F)C(F)(F)C(F)(F)C(F)(F)F` was “inactive”; that for `N#Cc1c(-c2ccc(Cl)cc2)[nH]c(C(F)(F)F)c1Br` was “inactive”; that for `O=P(Oc1ccccc1)(Oc1ccccc1)Oc1ccccc1` was “inactive”. The value for `O=[N+]([O-])c1ccc(Cl)c(Cl)c1` was “inactive”; that for `C/C(=N\NC(=O)Nc1cc(F)cc(F)c1)c1ncccc1C(=O)O` was “inactive”. The entry for `Nc1ccc(Cl)cc1` is “inactive”.

In the case of `CC(O)C#N` (centres undefined), the compound was called inactive. As to `C=C(C)C(=O)OCC1CO1` (centres undefined), the outcome was inactive. The value for `CCCCN(CC)C(=O)SCCC` was “inactive”; that for `CCCCN(CCCC)N=O` was “inactive”. The value for `ClC(Cl)c1ccccc1` was “inactive”; that for `c1ccc2c(c1)sc1ccccc12` was “inactive”; that for `Cc1ccc([N+](=O)[O-])cc1C` was “inactive”. The value for `CCC1(c2ccccc2)C(=O)N=C(O)NC1=O` (centres undefined) was “inactive”; that for `OCC(F)(F)OC(F)(F)C(F)(F)OC(F)(F)CO` was “inactive”.

Turning to `CCOP(=S)(Oc1ccc([N+](=O)[O-])cc1)c1ccccc1` (centres undefined), the result was inactive.

As for `CCOP(=S)(OCC)SCn1nnc2ccccc2c1=O`, the result was inactive.

In the case of `CC(C)(C)OOC(C)(C)C`, the outcome was inactive. The entry for `Nc1ccc(Sc2ccc(N)cc2)cc1` is “inactive”.

On to `CN(C)C(=O)Cl`, for which the outcome was inactive. `CCCCc1ccc(O)cc1`: the outcome was inactive. For `c1ccc(OP(Oc2ccccc2)Oc2ccccc2)cc1`, the call was inactive. The value for `CC(Cl)(Cl)C(=O)O` was “inactive”.

Regarding `OCC(F)(F)OC(F)(F)C(F)(F)OC(F)(F)C(F)(F)OC(F)(F)CO`, the result was inactive. The entry for `O=C(O)C1C(C(=O)O)C2(Cl)C(Cl)=C(Cl)C1(Cl)C2(Cl)Cl` (centres undefined) is “inactive”; for `O=P1(N(CCCl)CCCl)NCCCO1` (centres undefined) it is “inactive”; for `O=C(O)C(F)(OC(F)(F)C(F)(F)C(F)(F)F)C(F)(F)F` (centres undefined) it is “inactive”.

For `CCCCc1ccccc1`, the result was inactive.

As for `N#Cc1cc([N+](=O)[O-])ccc1N`, the compound was classed as inactive.

The values above are taken from PubChem BioAssay (EPA / NIEHS).
